Experiment [1] addresses T1, Aurora kinase A (Homo sapiens) (UniProt O14965).
T1 sequence (whole entry): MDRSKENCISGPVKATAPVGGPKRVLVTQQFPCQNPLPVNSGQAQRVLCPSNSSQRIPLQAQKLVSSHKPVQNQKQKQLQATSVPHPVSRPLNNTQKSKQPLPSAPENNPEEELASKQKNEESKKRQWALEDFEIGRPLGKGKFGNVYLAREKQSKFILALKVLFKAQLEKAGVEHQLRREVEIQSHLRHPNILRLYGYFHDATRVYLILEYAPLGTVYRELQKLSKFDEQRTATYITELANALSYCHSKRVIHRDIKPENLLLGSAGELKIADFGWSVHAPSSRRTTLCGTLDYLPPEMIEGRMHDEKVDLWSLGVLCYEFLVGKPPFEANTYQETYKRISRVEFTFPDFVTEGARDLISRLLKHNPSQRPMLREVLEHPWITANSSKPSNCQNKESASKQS
The settings on record: at 1 µM.

Experiment [2] concerns the target Aurora kinase B (Homo sapiens) (UniProt Q96GD4). The settings on record: at 0.1 µM.
For experiment [3] the target is unchanged. Conditions: at 1 µM.
The target of experiment [4] is T2, Aurora kinase C (Homo sapiens) (UniProt Q9UQB9).
T2 sequence (whole entry): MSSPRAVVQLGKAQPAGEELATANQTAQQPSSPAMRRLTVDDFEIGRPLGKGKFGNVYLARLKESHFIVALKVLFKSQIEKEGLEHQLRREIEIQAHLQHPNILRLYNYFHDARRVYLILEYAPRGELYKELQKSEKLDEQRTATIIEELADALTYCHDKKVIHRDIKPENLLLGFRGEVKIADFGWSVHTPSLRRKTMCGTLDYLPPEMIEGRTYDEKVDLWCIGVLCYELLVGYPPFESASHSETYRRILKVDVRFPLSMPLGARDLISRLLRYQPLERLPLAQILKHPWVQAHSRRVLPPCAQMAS
The settings on record: at 1 µM.

Experiment [5] deals with Serine/threonine-protein kinase 10 (Homo sapiens) (UniProt O94804). Conditions: at 0.1 µM.
Serine/threonine-protein kinase 10 (Homo sapiens), sequence (O94804 whole entry, looked up): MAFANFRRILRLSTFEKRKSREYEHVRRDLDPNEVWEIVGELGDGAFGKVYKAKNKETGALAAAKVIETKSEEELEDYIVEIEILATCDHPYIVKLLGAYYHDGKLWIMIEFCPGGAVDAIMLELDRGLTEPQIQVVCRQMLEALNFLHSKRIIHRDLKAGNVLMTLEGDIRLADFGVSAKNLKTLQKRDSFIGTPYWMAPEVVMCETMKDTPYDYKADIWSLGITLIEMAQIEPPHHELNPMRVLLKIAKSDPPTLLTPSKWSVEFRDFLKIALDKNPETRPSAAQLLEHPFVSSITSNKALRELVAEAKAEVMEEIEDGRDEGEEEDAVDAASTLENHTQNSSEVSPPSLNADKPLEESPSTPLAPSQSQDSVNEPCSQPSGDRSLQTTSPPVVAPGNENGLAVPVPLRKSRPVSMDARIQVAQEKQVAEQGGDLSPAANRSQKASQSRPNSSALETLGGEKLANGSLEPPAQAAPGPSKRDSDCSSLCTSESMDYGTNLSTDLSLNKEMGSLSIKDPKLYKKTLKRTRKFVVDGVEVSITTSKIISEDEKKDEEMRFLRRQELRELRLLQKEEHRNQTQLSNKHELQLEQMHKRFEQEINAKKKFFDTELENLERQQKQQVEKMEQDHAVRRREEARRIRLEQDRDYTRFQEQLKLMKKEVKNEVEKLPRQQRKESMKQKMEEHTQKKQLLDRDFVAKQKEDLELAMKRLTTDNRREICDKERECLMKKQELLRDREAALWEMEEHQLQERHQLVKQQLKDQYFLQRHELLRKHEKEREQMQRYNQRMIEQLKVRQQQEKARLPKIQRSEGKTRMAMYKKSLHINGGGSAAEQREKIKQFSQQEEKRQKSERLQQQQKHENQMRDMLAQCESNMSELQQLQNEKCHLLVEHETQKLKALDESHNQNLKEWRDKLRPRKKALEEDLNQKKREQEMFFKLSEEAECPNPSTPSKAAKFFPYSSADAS
For experiment [6] the target is unchanged. Conditions: at 1 µM.
In experiment [7] the target is T3, Mitogen-activated protein kinase kinase kinase kinase 2 (Homo sapiens) (UniProt Q12851).
T3 sequence (whole entry): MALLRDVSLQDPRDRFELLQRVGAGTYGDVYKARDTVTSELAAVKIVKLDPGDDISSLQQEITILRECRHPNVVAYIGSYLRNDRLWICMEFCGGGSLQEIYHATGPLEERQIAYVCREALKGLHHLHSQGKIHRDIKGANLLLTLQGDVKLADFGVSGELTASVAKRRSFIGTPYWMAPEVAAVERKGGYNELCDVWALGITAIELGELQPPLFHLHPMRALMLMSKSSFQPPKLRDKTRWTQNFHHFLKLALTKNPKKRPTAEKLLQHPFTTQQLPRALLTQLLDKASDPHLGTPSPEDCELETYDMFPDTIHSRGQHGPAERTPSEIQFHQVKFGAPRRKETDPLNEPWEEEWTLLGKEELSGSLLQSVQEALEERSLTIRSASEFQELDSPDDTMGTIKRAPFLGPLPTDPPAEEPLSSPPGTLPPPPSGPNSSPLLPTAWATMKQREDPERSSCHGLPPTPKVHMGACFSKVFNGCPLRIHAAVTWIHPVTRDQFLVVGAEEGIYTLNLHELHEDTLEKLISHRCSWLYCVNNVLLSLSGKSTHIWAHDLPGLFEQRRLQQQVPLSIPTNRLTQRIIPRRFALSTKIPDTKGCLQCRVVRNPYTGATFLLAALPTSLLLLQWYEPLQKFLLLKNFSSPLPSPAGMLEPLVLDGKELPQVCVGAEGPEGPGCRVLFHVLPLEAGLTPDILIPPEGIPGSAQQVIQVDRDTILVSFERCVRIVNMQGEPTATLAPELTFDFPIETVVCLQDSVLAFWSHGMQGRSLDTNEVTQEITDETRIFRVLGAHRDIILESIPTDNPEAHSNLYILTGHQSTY
The settings on record: at 0.1 µM.

The target in experiment [8] is T3, Mitogen-activated protein kinase kinase kinase kinase 2 (Homo sapiens). Conditions: at 1 µM.
Experiment [9] concerns the target Mitogen-activated protein kinase kinase kinase kinase 4 (Homo sapiens) (UniProt O95819). Conditions: at 0.1 µM.
Experiment [10] shares this target. The settings on record: at 1 µM.
Experiment [11] has as its target Dual specificity mitogen-activated protein kinase kinase 1 (Homo sapiens) (UniProt Q02750). Conditions: at 0.1 µM.
For experiment [12] the target is unchanged. The settings on record: at 1 µM.
Experiment [13] has as its target Misshapen-like kinase 1 (Homo sapiens) (UniProt Q8N4C8). Conditions: at 0.1 µM.
For experiment [14] the target is unchanged. The settings on record: at 1 µM.
Experiment [15] concerns the target T4, Serine/threonine-protein kinase 4 (Homo sapiens) (UniProt Q13043).
T4 sequence (whole entry): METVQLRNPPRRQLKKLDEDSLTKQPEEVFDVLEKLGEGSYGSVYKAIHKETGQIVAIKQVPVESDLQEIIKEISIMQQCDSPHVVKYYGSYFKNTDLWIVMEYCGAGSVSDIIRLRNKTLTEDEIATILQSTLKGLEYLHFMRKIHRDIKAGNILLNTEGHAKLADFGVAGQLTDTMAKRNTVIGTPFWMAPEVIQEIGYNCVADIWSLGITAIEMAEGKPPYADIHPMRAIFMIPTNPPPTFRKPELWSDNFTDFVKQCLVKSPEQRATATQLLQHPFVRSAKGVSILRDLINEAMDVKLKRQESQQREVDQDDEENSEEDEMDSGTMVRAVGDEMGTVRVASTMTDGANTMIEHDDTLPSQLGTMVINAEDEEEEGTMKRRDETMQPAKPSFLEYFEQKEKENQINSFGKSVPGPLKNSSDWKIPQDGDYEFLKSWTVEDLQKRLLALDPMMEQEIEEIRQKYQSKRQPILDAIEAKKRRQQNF
Conditions: at 0.1 µM.

Experiment [16] concerns the target T4, Serine/threonine-protein kinase 4 (Homo sapiens). The settings on record: at 1 µM.
For experiment [17], the target named is T5, Serine/threonine-protein kinase 3 (Homo sapiens) (UniProt Q13188).
T5 sequence (whole entry): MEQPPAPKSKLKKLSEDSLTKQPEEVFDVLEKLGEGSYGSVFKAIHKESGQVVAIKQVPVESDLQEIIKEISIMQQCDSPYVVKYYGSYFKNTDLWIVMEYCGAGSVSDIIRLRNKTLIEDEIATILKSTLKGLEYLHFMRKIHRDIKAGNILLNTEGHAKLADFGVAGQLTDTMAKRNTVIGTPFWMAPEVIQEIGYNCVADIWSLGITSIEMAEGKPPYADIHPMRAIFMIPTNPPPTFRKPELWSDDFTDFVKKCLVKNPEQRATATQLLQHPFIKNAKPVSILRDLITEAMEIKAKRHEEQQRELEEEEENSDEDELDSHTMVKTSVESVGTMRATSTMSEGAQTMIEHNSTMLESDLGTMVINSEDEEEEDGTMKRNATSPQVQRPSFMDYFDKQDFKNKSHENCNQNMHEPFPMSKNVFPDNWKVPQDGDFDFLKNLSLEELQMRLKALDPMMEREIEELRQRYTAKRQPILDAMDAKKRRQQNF
The settings on record: at 0.1 µM.

The target in experiment [18] is T5, Serine/threonine-protein kinase 3 (Homo sapiens). Conditions: at 1 µM.
Experiment [19] deals with Serine/threonine-protein kinase 26 (Homo sapiens) (UniProt Q9P289). Conditions: at 0.1 µM.
Serine/threonine-protein kinase 26 (Homo sapiens), sequence (Q9P289 2-416 limits assumed): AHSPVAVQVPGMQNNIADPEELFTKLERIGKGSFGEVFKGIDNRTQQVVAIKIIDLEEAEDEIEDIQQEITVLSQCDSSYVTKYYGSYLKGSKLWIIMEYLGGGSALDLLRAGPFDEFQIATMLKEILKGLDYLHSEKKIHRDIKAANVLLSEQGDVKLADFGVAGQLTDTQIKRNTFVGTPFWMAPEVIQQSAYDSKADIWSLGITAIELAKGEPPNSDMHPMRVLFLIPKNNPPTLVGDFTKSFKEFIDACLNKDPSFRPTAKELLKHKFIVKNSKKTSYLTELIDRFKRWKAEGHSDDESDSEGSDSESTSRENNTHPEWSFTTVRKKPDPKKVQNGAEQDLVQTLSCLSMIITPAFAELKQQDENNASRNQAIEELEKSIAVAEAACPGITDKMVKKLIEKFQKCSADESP
Experiment [20] deals with T2, Aurora kinase C (Homo sapiens). Conditions: at 0.1 µM.

Experimental findings from ChEMBL document CHEMBL1961873, “Compounds: GSK PKIS; Assays: Nanosyn kinase panel” (2012) are described below.

Aurora kinase B (Homo sapiens), sequence (Q96GD4 whole entry): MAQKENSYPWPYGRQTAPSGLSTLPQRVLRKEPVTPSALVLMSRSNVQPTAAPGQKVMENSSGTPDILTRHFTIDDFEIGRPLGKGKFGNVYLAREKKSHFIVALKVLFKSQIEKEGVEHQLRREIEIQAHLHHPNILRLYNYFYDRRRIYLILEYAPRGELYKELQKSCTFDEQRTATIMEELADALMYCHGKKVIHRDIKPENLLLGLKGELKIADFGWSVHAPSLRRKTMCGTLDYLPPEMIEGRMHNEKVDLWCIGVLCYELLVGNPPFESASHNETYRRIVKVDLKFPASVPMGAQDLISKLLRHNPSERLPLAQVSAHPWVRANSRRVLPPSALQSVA
Mitogen-activated protein kinase kinase kinase kinase 4 (Homo sapiens), sequence (O95819 2-1239 limits assumed): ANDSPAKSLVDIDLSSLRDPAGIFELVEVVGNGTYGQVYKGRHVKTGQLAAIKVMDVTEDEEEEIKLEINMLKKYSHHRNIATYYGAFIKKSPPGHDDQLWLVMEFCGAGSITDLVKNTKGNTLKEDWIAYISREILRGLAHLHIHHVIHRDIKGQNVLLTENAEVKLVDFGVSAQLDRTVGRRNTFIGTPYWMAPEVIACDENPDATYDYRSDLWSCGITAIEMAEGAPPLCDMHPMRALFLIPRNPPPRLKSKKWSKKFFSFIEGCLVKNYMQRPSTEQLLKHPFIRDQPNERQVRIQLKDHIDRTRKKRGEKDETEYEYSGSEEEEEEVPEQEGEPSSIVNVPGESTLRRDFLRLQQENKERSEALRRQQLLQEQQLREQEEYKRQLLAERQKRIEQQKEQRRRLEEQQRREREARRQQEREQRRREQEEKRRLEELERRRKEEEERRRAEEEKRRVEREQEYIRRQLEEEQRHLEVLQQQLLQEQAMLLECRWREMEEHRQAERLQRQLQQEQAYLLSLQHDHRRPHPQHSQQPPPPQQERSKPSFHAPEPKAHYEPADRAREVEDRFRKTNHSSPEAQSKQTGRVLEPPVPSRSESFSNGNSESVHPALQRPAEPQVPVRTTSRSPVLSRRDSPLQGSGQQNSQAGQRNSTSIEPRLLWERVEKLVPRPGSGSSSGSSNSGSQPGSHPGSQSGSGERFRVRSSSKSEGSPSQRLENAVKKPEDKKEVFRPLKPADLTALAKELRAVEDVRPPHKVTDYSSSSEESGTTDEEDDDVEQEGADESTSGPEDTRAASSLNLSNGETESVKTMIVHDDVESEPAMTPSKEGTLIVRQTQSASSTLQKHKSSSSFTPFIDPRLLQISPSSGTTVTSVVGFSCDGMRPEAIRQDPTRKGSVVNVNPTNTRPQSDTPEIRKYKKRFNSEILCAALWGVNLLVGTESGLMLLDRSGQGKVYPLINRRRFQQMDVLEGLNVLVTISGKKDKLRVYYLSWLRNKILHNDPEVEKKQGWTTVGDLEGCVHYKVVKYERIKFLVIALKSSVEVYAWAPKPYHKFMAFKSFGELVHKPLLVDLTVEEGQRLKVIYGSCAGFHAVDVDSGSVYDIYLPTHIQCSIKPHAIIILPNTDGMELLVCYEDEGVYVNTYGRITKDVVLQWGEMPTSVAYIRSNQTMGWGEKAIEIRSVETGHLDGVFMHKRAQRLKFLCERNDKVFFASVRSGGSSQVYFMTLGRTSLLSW
Dual specificity mitogen-activated protein kinase kinase 1 (Homo sapiens), sequence (Q02750 whole entry): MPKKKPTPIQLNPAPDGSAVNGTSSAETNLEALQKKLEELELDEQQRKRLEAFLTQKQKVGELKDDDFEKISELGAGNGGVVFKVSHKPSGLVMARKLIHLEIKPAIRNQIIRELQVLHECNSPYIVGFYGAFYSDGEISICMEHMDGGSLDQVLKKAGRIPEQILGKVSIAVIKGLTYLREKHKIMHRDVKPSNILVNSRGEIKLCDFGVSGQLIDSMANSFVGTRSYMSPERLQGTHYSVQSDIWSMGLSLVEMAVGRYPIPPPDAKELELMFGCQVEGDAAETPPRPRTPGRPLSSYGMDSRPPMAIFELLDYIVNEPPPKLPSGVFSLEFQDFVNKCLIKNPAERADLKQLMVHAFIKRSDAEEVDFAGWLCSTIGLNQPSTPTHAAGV
Misshapen-like kinase 1 (Homo sapiens), sequence (Q8N4C8 whole entry, looked up): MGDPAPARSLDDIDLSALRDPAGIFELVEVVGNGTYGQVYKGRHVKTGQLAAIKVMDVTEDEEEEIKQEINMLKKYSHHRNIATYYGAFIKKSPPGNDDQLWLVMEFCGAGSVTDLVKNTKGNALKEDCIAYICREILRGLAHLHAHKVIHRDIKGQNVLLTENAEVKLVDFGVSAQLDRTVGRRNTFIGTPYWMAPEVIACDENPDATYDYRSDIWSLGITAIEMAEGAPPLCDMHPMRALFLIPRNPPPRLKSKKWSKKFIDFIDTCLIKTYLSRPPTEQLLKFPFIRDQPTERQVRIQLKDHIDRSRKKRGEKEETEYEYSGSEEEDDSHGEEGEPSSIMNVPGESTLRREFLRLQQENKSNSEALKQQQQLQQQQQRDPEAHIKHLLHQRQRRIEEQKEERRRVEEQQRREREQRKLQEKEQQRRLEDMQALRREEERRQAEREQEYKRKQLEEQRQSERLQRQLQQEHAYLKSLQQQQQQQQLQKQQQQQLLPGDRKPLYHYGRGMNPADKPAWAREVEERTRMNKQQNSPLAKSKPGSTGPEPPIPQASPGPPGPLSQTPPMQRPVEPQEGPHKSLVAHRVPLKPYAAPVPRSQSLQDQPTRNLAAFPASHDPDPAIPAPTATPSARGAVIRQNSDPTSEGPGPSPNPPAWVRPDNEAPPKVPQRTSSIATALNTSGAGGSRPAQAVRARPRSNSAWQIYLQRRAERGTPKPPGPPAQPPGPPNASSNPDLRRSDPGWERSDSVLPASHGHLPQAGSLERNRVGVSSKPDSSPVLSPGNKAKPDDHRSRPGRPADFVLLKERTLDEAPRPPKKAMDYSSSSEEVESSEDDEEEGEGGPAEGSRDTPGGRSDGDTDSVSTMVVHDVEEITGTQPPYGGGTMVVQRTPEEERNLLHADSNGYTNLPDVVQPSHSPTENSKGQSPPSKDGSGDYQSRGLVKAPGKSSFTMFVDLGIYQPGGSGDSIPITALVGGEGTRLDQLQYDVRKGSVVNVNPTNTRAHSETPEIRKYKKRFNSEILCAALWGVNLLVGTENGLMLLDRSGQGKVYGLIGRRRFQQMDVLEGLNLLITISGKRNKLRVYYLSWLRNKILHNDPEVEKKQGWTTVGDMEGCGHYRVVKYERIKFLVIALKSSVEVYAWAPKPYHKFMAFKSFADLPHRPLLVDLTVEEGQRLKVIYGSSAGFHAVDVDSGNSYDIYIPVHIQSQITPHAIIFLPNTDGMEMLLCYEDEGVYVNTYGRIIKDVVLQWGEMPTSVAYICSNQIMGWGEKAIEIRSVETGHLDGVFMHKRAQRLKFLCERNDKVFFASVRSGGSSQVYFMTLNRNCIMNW

For orientation: inhibition means the change of the read-out against control, counted positive when it falls. As to `COc1cc(Nc2nccc(-c3cnn4ncccc34)n2)cc(OC)c1`, the inhibition stood at 94.2% in [1]; 20.5% in experiment [2]; 71% in experiment [3]; 94.4% in experiment [4]; 5.8% in experiment [5]; 27.3% in experiment [6]. In addition, the inhibition in experiment [7] stood at 28.5%; in [8], 72.7%; in experiment [9], 26.1%; in [10], 78.9%; in experiment [11] it was 3.92%; in [12], 26.4%. Further, the inhibition was 20.6% in experiment [13]; 71.9% in [14]; 5.52% in experiment [15]; 35.6% in experiment [16]; 5.54% in experiment [17]; 29.6% in experiment [18]. Also, the inhibition in [19] is 0.99%.

As for `[O-][S+]1CCN(Cc2ccc(-c3ccc4ncnc(Nc5ccc(OCc6ccccc6)c(Cl)c5)c4c3)o2)CC1`, the inhibition is 2.75% in experiment [1]; 3.28% in experiment [2]; 5.05% in [3]; -0.09% in experiment [20]; 1.6% in [4]; 3.93% in [5]. Moreover, the inhibition in experiment [6] was 12.3%; in experiment [7], -0.35%; in experiment [8] it was 1.53%; in [9], 0.26%; in [10], 3.32%; in [11], 2.1%. Further, the inhibition is 3.29% in [12]; -0.23% in experiment [13]; 1.36% in experiment [14]; 0.8% in [15]; 1.83% in experiment [16]; -0.27% in [17]. In addition, the inhibition in experiment [18] is 0.41%; in experiment [19] it was -0.67%.

Take `NS(=O)(=O)c1ccc(N/N=C2\C(=O)Nc3ccc(Cl)cc32)cc1`: the inhibition came to 26.8% in experiment [1]; 3.68% in experiment [2]; 6.25% in [3]; 1.97% in experiment [20]; 5.64% in experiment [4]; 6.82% in experiment [5]. The inhibition was 6.74% in experiment [6]; 0.49% in experiment [7]; 3.26% in experiment [8]; 25.7% in experiment [9]; 75.5% in [10]; 5.27% in [11]. Besides, the inhibition in experiment [12] stood at 5.11%; in experiment [13], 18.5%; in experiment [14], 65.7%; in experiment [15], 21.2%; in experiment [16], 67.5%; in experiment [17], 16.8%. Also, the inhibition in [18] amounted to 56.9%; in experiment [19], 1.38%.

For `OCc1ccc(-c2nc(-c3ccccn3)c(-c3ccc4c(c3)OCO4)[nH]2)cc1`, the inhibition in experiment [1] worked out at 11%; in experiment [2] it was 6.24%; in [3], 11.7%; in experiment [20], 3.67%; in [4] it was 12.5%; in experiment [5], 6.01%. Besides, the inhibition came to 4.97% in [6]; 1.15% in experiment [7]; 2.87% in experiment [8]; 5.21% in experiment [9]; 6.4% in experiment [10]; 5.12% in [11]. The inhibition in experiment [12] was 4.13%; in experiment [13] it was 5.77%; in experiment [14], 7.23%; in [15], 6.59%; in [16], 6.27%; in experiment [17] it was 8.49%. The figures for the inhibition in experiment [18] and in [19] were 4.84% and -1.45%, respectively.

For the compound `COc1cccc(-n2ncc3c(N/N=C/c4ccc(S(C)(=O)=O)cc4)ncnc32)c1`, the inhibition in experiment [1] came out at 28.4%; in experiment [2], 9.58%; in experiment [3], 42.4%; in experiment [20] it was 0.72%; in experiment [4] it was 12.2%; in experiment [5], 6.63%. Further, the inhibition came out at 16.3% in experiment [6]; 0.47% in [7]; 0.9% in experiment [8]; 16.2% in experiment [9]; 59.4% in [10]; 1.79% in experiment [11]. The inhibition in [12] amounted to 1.58%; in experiment [13], 13.4%; in experiment [14], 50.3%; in experiment [15], 1.66%; in experiment [16] it was 4.3%; in experiment [17], 0.59%. The values for the inhibition in [18] and in experiment [19] were 2.91% and 1.71%, respectively.

For `Nc1ccc(C#Cc2cncnc2Nc2ccc(OCc3cccc(F)c3)c(Cl)c2)cc1`, the inhibition in experiment [1] is 0.03%; in experiment [2] it was 3.38%; in [3] it was 1.27%; in experiment [20], 0.25%; in experiment [4], 2.24%; in [5], 5.13%. The inhibition in experiment [6] turned out to be 6.55%; in [7], 0.2%; in experiment [8] it was 1.98%; in experiment [9] it was 2.07%; in experiment [10], 0.49%; in experiment [11], 2.6%. Besides, the inhibition in experiment [12] worked out at 3.23%; in experiment [13], 3.73%; in experiment [14] it was 1.66%; in experiment [15], 2.07%; in experiment [16], 2.02%; in experiment [17], 3.2%. Further, the inhibition in experiment [18] is 4.05%; in experiment [19] it was -0.87%.

In the case of `O=C(Nc1ccc(Oc2ccc3[nH]c(NC(=O)c4ccco4)nc3c2)cc1)Nc1cc(C(F)(F)F)ccc1F`, the inhibition in experiment [1] stood at 15.1%; in experiment [2], 5.43%; in experiment [3] it was 38.8%; in experiment [20], 8.04%; in experiment [4], 82.4%; in experiment [5], 35.6%. Further, the inhibition in experiment [6] came to 76.7%; in [7], 2.98%; in experiment [8] it was 28.9%; in experiment [9], 0.47%; in [10] it was 5.1%; in experiment [11], 0.55%. Moreover, the inhibition in experiment [12] was 1.24%; in experiment [13], 0.49%; in [14], -0.52%; in experiment [15] it was -0.01%; in experiment [16], 0.17%; in experiment [17], -1.13%. Further, the inhibition in [18] is -0.98%; in experiment [19], 0.66%.
